Consider eleven compounds from PubChem BioAssay (NCATS).

Structures are written as SMILES. Values joined by “and” are separate entries in the source; they are usually repeats but may differ in a detail not shown here. Equal entries are not always repeated. Records with an inconclusive call do not appear. Unmarked numbers belong to inactive results. Active and inactive are the calls of the source. The call rests on the fitted dose curve; in most records, active means well fitted curve in the direction sought with a large enough effect; inconclusive means small, poorly fitted or top-dose-only effect, or another doubt; inactive means no such curve, though single readings can be large; an effect the other way counts as inactive or inconclusive.

One test deals with HaCat. Description: Cytotoxic Profiling of Annotated Libraries Using Quantitative High-Throughput Screening (AID 1296008). Further: nearly all actives have a fitted effect of over 60% in size. The settings on record: Five cell lines viability, CellTiter-Glo ATP luminescence, 48-72 h; max response: hits give low values. In outline: (§1)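 Cells exposed to compounds for 48 or 72 hr at 37 degrees Celsius. Viability read as ATP-coupled luminescence with CellTiter-Glo after 10 min at room temperature.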

The test system of the next test is KB-3-1. The description is as above. The settings on record: Five cell lines viability, CellTiter-Glo ATP luminescence, 48-72 h; max response: hits give low values. In outline: as §1
A general note: ATP-based viability assays read luminescence as a measure of living cells.

The next test has as its system NIH3T3. The test is described as above. The settings on record: Five cell lines viability, CellTiter-Glo ATP luminescence, 48-72 h; max response: hits give low values. In outline:
as §1

Another test relates to MCC-13. The test can be described thus: qHTS assay to identify novel small-molecules to repurpose for Merkel cell carcinoma treatment (AID 1296009). Further: nearly all actives have a fitted effect of over 60% in size. To be noted: MCC and control cell lines, CellTiter-Glo viability, 72 h; series mostly up to 46 µM. The essentials:
(§2)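 Cells were treated for 72 hr at 37 degree celsius with compounds in 8- or 11-point dose response. Viability was read by CellTiter-Glo luminescence, normalized to no-cell (cytotoxicity) and DMSO controls.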
On the technique in general: In qHTS, concentration-response curves come from the screen itself.

A further test relates to MCC-26. Described as above. To be noted: MCC and control cell lines, CellTiter-Glo viability, 72 h; series mostly up to 46 µM. In outline: as §2
Another test deals with MKL-2. The test is described as above. The settings on record: MCC and control cell lines, CellTiter-Glo viability, 72 h; series mostly up to 46 µM. The essentials: as §2
The test system of a further test is C33A. The test can be described thus: Primary qHTS to identify gynecologic anti-cancer compounds using libraries of approved drugs and bioactive compounds (AID 1345084). Further: nearly all actives have a fitted effect of over 55% in size. The settings on record: Gynecologic cancer cell panel viability, ATPlite luminescence, 48 h; series mostly up to 57.5 µM. In outline:
(§3)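 Cell viability after 48 h drug treatment, ATPlite luminescence readout; five doses.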

The test system of another test is CASKI. The test is described as above. To be noted: Gynecologic cancer cell panel viability, ATPlite luminescence, 48 h; series mostly up to 57.5 µM. The essentials:
as §3

The next test deals with Es-2. The description is as above. To be noted: Gynecologic cancer cell panel viability, ATPlite luminescence, 48 h; series mostly up to 57.5 µM. In outline:
as §3

In another test the test system is HeLa. The test is described as above. The settings on record: Gynecologic cancer cell panel viability, ATPlite luminescence, 48 h; series mostly up to 57.5 µM. In outline:
as §3

The test system of another test is Hek293T. Described as above. To be noted: Gynecologic cancer cell panel viability, ATPlite luminescence, 48 h, control line for the selectivity index; series mostly up to 57.5 µM. In outline: as §3
The next test concerns MKL-1. Description: qHTS assay to identify novel small-molecules to repurpose for Merkel cell carcinoma treatment (AID 1296009). Further: nearly all actives have a fitted effect of over 60% in size. To be noted: MCC and control cell lines, CellTiter-Glo viability, 72 h; series mostly up to 46 µM. In outline:
as §2

A further test deals with UISO. The test is described as above. The settings on record: MCC and control cell lines, CellTiter-Glo viability, 72 h; series mostly up to 46 µM. The essentials:
as §2

The subject of the next test is WaGa. The test is described as above. To be noted: MCC and control cell lines, CellTiter-Glo viability, 72 h; series mostly up to 46 µM. The essentials:
as §2

In the next test the test system is JEG-3. The test can be described thus: Primary qHTS to identify gynecologic anti-cancer compounds using libraries of approved drugs and bioactive compounds (AID 1345084). Further: nearly all actives have a fitted effect of over 55% in size. The settings on record: Gynecologic cancer cell panel viability, ATPlite luminescence, 48 h; series mostly up to 57.5 µM. In outline: as §3
Another test deals with OV90. The description is as above. To be noted: Gynecologic cancer cell panel viability, ATPlite luminescence, 48 h; series mostly up to 57.5 µM. The essentials: as §3
In the next test the test system is CAOV3. Described as above. The settings on record: Gynecologic cancer cell panel viability, ATPlite luminescence, 48 h; series mostly up to 57.5 µM. The essentials: as §3
On the % scale 0 is the no-effect control and ±100 the full control effect; potency means the concentration at half of the fitted maximal effect.

For `NC1(Cc2ccc(Cl)cc2)CCN(c2ncnc3[nH]ccc23)CC1`, the max response in the test on HaCat was -10.8%; with KB-3-1, -6.56%; with NIH3T3 it was 0.262%. Also, the Potency entry in the test with MCC-13, in the test with MCC-26, in the test with MKL-2, in the test with CASKI, in the test on Es-2 and in the test with HeLa was “inactive” each time. The Potency with C33A and in the test on Hek293T was 10 µM (active) throughout.

On to `C[C@@H](Oc1cc(-c2cnn(C3CCNCC3)c2)cnc1N)c1c(Cl)ccc(F)c1Cl`, for which the Potency was 13 µM (active) and 10.3 µM (active) with HaCat; 6510 nM (active) in the test with KB-3-1; 3.72 µM (active) and 2.91 µM (active) and 5.17 µM (active) in the test on NIH3T3; 13.2 µM (active) in the test on MKL-1; 14.8 µM (active) in the test with UISO; 23.5 µM (active) with WaGa. Besides, the Potency is 20 µM (active) in the test on C33A; 14.1 µM (active) in the test on CASKI; 3.55 µM (active) and 14.1 µM (active) in the test on HeLa; 25.1 µM (active) in the test on Hek293T; 28.2 µM (active) in the test with JEG-3; 25.1 µM (active) with OV90. The Potency result in the test with MCC-13 was “inactive”.

As to `Nc1nccc(Oc2ccc(NC(=O)c3c[nH]cc(-c4ccc(F)cc4)c3=O)cc2F)c1Cl`, the max response in the test with HaCat is -25.3%. The Potency in the test on KB-3-1 is 23.5 µM (active) and 18.4 µM (active); in the test on NIH3T3 it was 16.6 µM (active); in the test on MKL-1, 5.26 µM (active); in the test with MKL-2, 14.8 µM (active); in the test with UISO it was 14.8 µM (active); with WaGa it was 2.35 µM (active). In addition, the Potency result with MCC-13, with C33A, with CASKI, in the test on HeLa, in the test with Hek293T and in the test with JEG-3 was “inactive” throughout. Besides, the Potency result in the test on OV90 is “inactive”.

Regarding `Nc1ncnc2c1c(-c1cnc3[nH]ccc3c1)nn2C1CCCC1`, the Potency in the test on HaCat is 2.64 µM (active) and 1.84 µM (active); in the test on KB-3-1, 1.66 µM (active) and 4.61 µM (active); with NIH3T3, 83.3 nM (active) and 517 nM (active); in the test with MCC-13, 4.18 µM (active); with MCC-26, 10.5 µM (active); in the test with UISO, 4.69 µM (active). Also, the Potency is 11.2 µM (active) in the test with CASKI; 10 µM (active) with Es-2; 10 µM (active) in the test on HeLa; 7.94 µM (active) in the test with Hek293T; 5.01 µM (active) with OV90.

Turning to `Cc1[nH]nc2ccc(-c3cncc(OC[C@@H](N)Cc4ccccc4)c3)cc12`, the Potency is 1.32 µM (active) and 411 nM (active) in the test with HaCat; 332 nM (active) with KB-3-1; 3.72 µM (active) and 7.31 µM (active) in the test on NIH3T3; 4.18 µM (active) in the test with MCC-13; 6.62 µM (active) in the test on MCC-26; 1.87 µM (active) with MKL-1. Also, the Potency was 1.66 µM (active) with MKL-2; 0.833 µM (active) in the test with UISO; 6.31 µM (active) in the test with CASKI; 8.91 µM (active) with Es-2; 2.24 µM (active) in the test on HeLa; 1.78 µM (active) with Hek293T. For the same compound, the Potency in the test on JEG-3 is 10 µM (active); with OV90, 3.55 µM (active).

For the compound `O=C(C=Cc1cccnc1)NCCCCC1CCN(C(=O)c2ccccc2)CC1`, the Potency is 372 nM (active) in the test on HaCat; 13.2 nM (active) in the test with KB-3-1; 0.0372 µM (active) in the test on NIH3T3; 0.0526 µM (active) in the test on MCC-13; 0.0209 µM (active) with MCC-26; 0.0209 µM (active) with MKL-2. For the same compound, the figures for the Potency in the test on UISO and with WaGa were 0.0209 µM (active) and 0.0166 µM (active), respectively.

As for `COc1ccc(C=Cc2cc(OC)c(OC)c(OC)c2)cc1O`, the max response in the test on HaCat is -0.114%; with NIH3T3, -49.1%. Also, in the test with KB-3-1, the Potency was 1 nM (active). In addition, the Potency result in the test with MCC-13, in the test with MCC-26, in the test with MKL-2 and in the test with WaGa was “inactive” in each case.

Consider `Nc1cc(C(F)(F)F)c(-c2cc(N3CCOCC3)nc(N3CCOCC3)n2)cn1`, for which the Potency in the test on HaCat was 1.18 µM (active) and 1.64 µM (active); with KB-3-1 it was 743 nM (active) and 1.46 µM (active); in the test on NIH3T3, 1.05 µM (active) and 2.59 µM (active); with MCC-13, 2.96 µM (active); in the test on MCC-26, 2.35 µM (active); in the test on MKL-1, 1.66 µM (active). Moreover, the Potency in the test with UISO is 1.66 µM (active); in the test with C33A it was 15.8 µM (active); in the test with CASKI, 3.55 µM (active); in the test with Es-2, 6.31 µM (active); with HeLa, 3.98 µM (active); in the test on Hek293T, 3.16 µM (active). Moreover, the Potency in the test with JEG-3 is 7.94 µM (active); in the test on OV90 it was 10 µM (active). Also, in the test on MKL-2, the Potency result is “inactive”.

`CC(=O)c1c(C)c2cnc(Nc3ccc(N4CCNCC4)cn3)nc2n(C2CCCC2)c1=O`: the max response with HaCat was 1.14%; with KB-3-1, -7.2%; in the test with NIH3T3, 3.53%. Moreover, the Potency entry in the test with MCC-13, in the test on MCC-26 and in the test on WaGa was “inactive” throughout. The activity change, negative = cytotoxicity with C33A was 9.39% [at 6.55 µM]; with CAOV3, 11.3% [at 6.55 µM]; in the test on CASKI, 12% [at 6.55 µM]; in the test with Es-2, 0.0946% [at 6.55 µM]; in the test on HeLa it was -1.33% [at 6.55 µM]; with Hek293T it was 25.4% [at 6.55 µM]. The figures for the activity change, negative = cytotoxicity with JEG-3 and with OV90 were -5.97% [at 6.55 µM] and 15% [at 6.55 µM], respectively.

In the case of `CC(C)c1nn(-c2c(Cl)cccc2Cl)c2nc(Cc3ccc(OCCO)cc3)[nH]c(=O)c12`, the Potency is 118 nM (active) and 231 nM (active) in the test on HaCat; 58 nM (active) with KB-3-1; 93.5 nM (active) and 130 nM (active) in the test with NIH3T3; 0.105 µM (active) with MCC-13; 0.132 µM (active) in the test with MKL-1; 0.105 µM (active) with MKL-2. Besides, the Potency with UISO was 0.105 µM (active); in the test on C33A it was 0.282 µM (active); in the test with CAOV3, 0.158 µM (active); in the test with CASKI it was 0.501 µM (active).

As to `C[C@]12CC[C@H](O)CC1=CCC1C2CC[C@]2(C)C(n3cnc4ccccc43)=CCC12` (some centres not stated), the max response in the test on HaCat is 2.2%; in the test with KB-3-1, 0.714%; in the test with NIH3T3, 3.78% and -16%. Moreover, the Potency result with MCC-13, with MCC-26, with MKL-1, with UISO, in the test with WaGa and in the test on C33A was “inactive” each time. The Potency entry in the test on CASKI, in the test with Es-2, in the test with HeLa, with Hek293T, in the test with JEG-3 and with OV90 was “inactive” each time.
